Drawing on PubChem BioAssay (NCATS), this text covers Potency, outcome and activity, negative = cell killing for six molecules.

Test [1] has as its system MCC-13. Briefly: qHTS assay to identify novel small-molecules to repurpose for Merkel cell carcinoma treatment (AID 1296009). Note: nearly all actives have a fitted effect of over 60% in size. Particulars: MCC and control cell lines, CellTiter-Glo viability, 72 h; series mostly up to 46 µM. The method, boiled down:
(§1)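 After compound transfer in DMSO, plates were kept 72 hr at 37 degree celsius. Luminescent ATP signal from CellTiter-Glo served as viability measure, normalized against DMSO and no-cell controls.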
In general terms: Quantitative high-throughput screening tests each substance at several concentrations.

The subject of test [2] is MKL-1. Described as above. Conditions: MCC and control cell lines, CellTiter-Glo viability, 72 h; series mostly up to 46 µM. Put shortly: as §1
Test [3] deals with MKL-2. The description is as above. Particulars: MCC and control cell lines, CellTiter-Glo viability, 72 h; series mostly up to 46 µM. Put shortly:
as §1
A general note: Cellular ATP, detected with luciferase, serves as a proxy for viable cell number.

For test [4], the system named is NIH3T3. Described as above. Particulars: MCC and control cell lines, CellTiter-Glo viability, 72 h; at 44.8 µM (top of the series) unless noted. The method, boiled down: as §1
The test system of test [5] is UISO. The description is as above. Particulars: MCC and control cell lines, CellTiter-Glo viability, 72 h; series mostly up to 46 µM. The method, boiled down:
as §1

Test [6] deals with WaGa. The description is as above. Conditions: MCC and control cell lines, CellTiter-Glo viability, 72 h; series mostly up to 46 µM. The method, boiled down: as §1
Test [7] deals with C33A. As to the kind of experiment: Primary qHTS to identify gynecologic anti-cancer compounds using libraries of approved drugs and bioactive compounds (AID 1345084). Note: nearly all actives have a fitted effect of over 55% in size. Conditions: Gynecologic cancer cell panel viability, ATPlite luminescence, 48 h; series mostly up to 57.5 µM. Put shortly:
(§2)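 Cells, 1,000 per well, plated 16 h, then exposed 48 h at 37 C to compounds. Viability by ATPlite luminescence after 15 min at room temperature.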

Test [8] concerns CAOV3. The test is described as above. Conditions: Gynecologic cancer cell panel viability, ATPlite luminescence, 48 h; series mostly up to 57.5 µM. Put shortly:
as §2

The test system of test [9] is CASKI. The description is as above. Conditions: Gynecologic cancer cell panel viability, ATPlite luminescence, 48 h; series mostly up to 57.5 µM. Put shortly: as §2
For test [10], the system named is Es-2. The description is as above. Conditions: Gynecologic cancer cell panel viability, ATPlite luminescence, 48 h; series mostly up to 57.5 µM. The method, boiled down: as §2
The subject of test [11] is HeLa. The description is as above. Particulars: Gynecologic cancer cell panel viability, ATPlite luminescence, 48 h; series mostly up to 57.5 µM. The method, boiled down: as §2
In test [12] the test system is Hek293T. The test is described as above. Conditions: Gynecologic cancer cell panel viability, ATPlite luminescence, 48 h, control line for the selectivity index; series mostly up to 57.5 µM. Put shortly:
as §2

The test system of test [13] is JEG-3. The description is as above. Particulars: Gynecologic cancer cell panel viability, ATPlite luminescence, 48 h; series mostly up to 57.5 µM. The method, boiled down:
as §2

In test [14] the test system is OV90. The description is as above. Particulars: Gynecologic cancer cell panel viability, ATPlite luminescence, 48 h; series mostly up to 57.5 µM. Put shortly:
as §2

The test system of test [15] is PA-1. The description is as above. Conditions: Gynecologic cancer cell panel viability, ATPlite luminescence, 48 h; series mostly up to 57.5 µM. The method, boiled down: as §2
The subject of test [16] is SKOV3. The description is as above. Conditions: Gynecologic cancer cell panel viability, ATPlite luminescence, 48 h; series mostly up to 57.5 µM. Put shortly:
as §2

Test [17] deals with Tov-21-G. The description is as above. Conditions: Gynecologic cancer cell panel viability, ATPlite luminescence, 48 h; series mostly up to 57.5 µM. Put shortly:
as §2

Test [18] deals with Tov112D. The test is described as above. Particulars: Gynecologic cancer cell panel viability, ATPlite luminescence, 48 h; series mostly up to 57.5 µM. The method, boiled down:
as §2

Test [19] is described as follows: Drug repurposing screens with cells derived from glioblastoma tumor samples (AID 1345199). Note: nearly all actives have a fitted effect of over 40% in size. Conditions: GBM patient neurospheres viability, ATP luminescence, 48 h. The method, boiled down: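 Four patient lines of CD133+ GBM neurospheres were screened at several concentrations; hits were retested in those lines plus three slower-growing GBM lines, using 48-hour treatment and ATP-based viability.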

For test [20], the system named is MCC-26. As to the kind of experiment: qHTS assay to identify novel small-molecules to repurpose for Merkel cell carcinoma treatment (AID 1296009). Note: nearly all actives have a fitted effect of over 60% in size. Conditions: MCC and control cell lines, CellTiter-Glo viability, 72 h; series mostly up to 46 µM. Put shortly: as §1
Setting [21] is: at 45.9 µM (top of the series), tumour line B.
Where [22] appears, read: at 45.9 µM (top of the series), tumour line D.
Where [23] appears, read: at 46.1 µM (top of the series), tumour line C.

Results filed as inconclusive are left out. A structure can be active in one record and inactive in another. Activity calls are given as the source filed them. Calls come from the whole dose curve; as a rule, active = well fitted curve in the direction sought with a large enough effect; inconclusive = small, poorly fitted or top-dose-only effect, or another doubt; inactive = no such curve, though single readings can be large; an effect the other way counts as inactive or inconclusive.
% is set by controls: 0 for no effect and ±100 for the full control effect; potency is the fitted concentration of half-maximal effect.

Consider `Cn1c(=O)c2c(ncn2CC2OCCO2)n(C)c1=O`, for which the Potency entry in [1], in test [2], in test [3], in test [5], in test [6] and in test [7] was “inactive” throughout. The Potency result in test [8], in test [9], in test [10], in test [11], in test [12] and in test [13] was “inactive” each time. Moreover, the Potency entry in [14], in test [15], in test [16], in test [17] and in [18] was “inactive” in each case. For the same molecule, in [4], the result was inactive. The activity, negative = cell killing in test [19] (setting [21]) was -0.596% (inactive); in test [19] (setting [22]) it was -3.46% (inactive); in test [19] (at 46 µM (top of the series), tumour line A), -20.3% (inactive); in test [19] (setting [23]) it was -4.14% (inactive).
Take `Cc1ccc(C(C)C)cc2c(C)ccc1-2`: the Potency entry in test [1], in test [2], in [3], in test [5], in [6] and in [7] was “inactive” throughout. The Potency result in [9], in [10], in test [11], in [12], in test [13] and in test [14] was “inactive” each time. The Potency result in test [15], in test [17] and in test [18] was “inactive” throughout. The outcome in [4] was inactive. For the same molecule, the activity, negative = cell killing in [19] (setting [21]) was -9% (inactive); in test [19] (setting [22]) it was 5.15% (inactive); in [19] (setting [23]) it was -3.49% (inactive).
With `CC(C(O)c1ccc(O)cc1)N1CCC(Cc2ccccc2)CC1` (configuration not stated), the Potency entry in [1], in [20], in [2], in test [3], in test [5] and in test [6] was “inactive” in each case. The Potency entry in [7], in [9], in test [10], in test [11], in test [12] and in test [13] was “inactive” in each case. Also, the Potency result in [15], in test [16], in [17] and in test [18] was “inactive” in each case. For the same molecule, the activity, negative = cell killing in [19] (setting [23]) was -15.9% (inactive). Further, the figures for the Potency in test [19] (tumour line A), in [19] (tumour line B) and in test [19] (tumour line D) were 2.82 µM (active), 35.5 µM (active) and 12.6 µM (active), respectively.
With `C[C@H]1O[C@H](O[C@H]2[C@H](O)[C@@H](O)[C@@H](O[C@H]3[C@H](O)[C@@H](O)[C@H](O)O[C@@H]3CO)O[C@@H]2CO)[C@H](O)[C@@H](O)[C@@H]1N[C@H]1C=C(CO)[C@@H](O)[C@H](O)[C@H]1O`, the Potency entry in test [1], in test [2], in [3], in test [5], in test [6] and in test [7] was “inactive” in each case. The Potency result in test [8], in test [9], in [10], in test [11], in [12] and in test [13] was “inactive” each time. For the same molecule, the Potency result in test [14], in [15], in [17] and in test [18] was “inactive” in each case. Besides, in test [4], the outcome was inactive. For the same molecule, the values for the activity, negative = cell killing in test [19] (setting [21]), in test [19] (setting [22]) and in test [19] (setting [23]) were -6.62% (inactive), 5.79% (inactive) and -10.2% (inactive), respectively.
For `COc1ccc2cc1Oc1ccc(cc1)C[C@H]1c3c(cc4c(c3Oc3cc5c(cc3OC)CCN(C)[C@@H]5C2)OCO4)CCN1C`, the Potency entry in test [1], in test [20], in test [7], in test [9], in test [10] and in test [11] was “inactive” each time. Also, the Potency result in test [12], in test [13], in test [17] and in test [18] was “inactive” throughout. Besides, the Potency in [2] was 23.7 µM (active); in test [3], 3.35 µM (active); in test [6], 18.8 µM (active); in test [14], 10 µM (active) and inactive; in [15], 28.2 µM (active).
For `O=C(O)[C@@H]1CSCN1`, the Potency entry in test [1], in test [2], in test [3], in test [5], in test [6] and in test [7] was “inactive” in each case. For the same molecule, the Potency result in test [8], in test [9], in [10], in test [11], in test [12] and in [13] was “inactive” in each case. In addition, the Potency result in test [14], in test [15], in test [16], in test [17] and in test [18] was “inactive” each time. In test [4], the outcome was inactive. For the same molecule, the activity, negative = cell killing in test [19] (setting [21]) was 0.874% (inactive); in test [19] (setting [22]), 4.12% (inactive); in test [19] (setting [23]) it was -12.1% (inactive).
